Reference: PubChem BioAssay (EPA / NIEHS)
Inconclusive results are not listed. The source made the active and inactive calls. The calls were made as follows, unless noted: active = hit-call score of the fitted dose curve at least 0.9, where 1 is the maximum; inconclusive = response in the unintended direction; inactive = score below 0.9.

Experiments:
[1] = target: Peroxisome proliferator-activated receptor gamma (Homo sapiens) (UniProt P37231); assay: ATG_PPARg_TRANS: Attagene TRANS-FACTORIAL HepG2 Assay for human Peroxisome Proliferator-activated Receptor-gamma (PPARg) (AID 2283007)
Method in brief: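 Twenty-four hours after chemical dosing of transiently transfected HepG2 cells, isolated RNA was converted to cDNA, reporter sequences amplified and 6-FAM-labelled, then HpaI-digested and analysed by capillary electrophoresis. Signal increase against DMSO was fitted.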

[2] = target: Retinoic acid receptor RXR-alpha (Homo sapiens) (UniProt P19793); assay: ATG_RXRa_TRANS: Attagene TRANS-FACTORIAL HepG2 Assay for human Retinoid X Receptor alpha (RXRa) (AID 2283012)
Method in brief: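 Transient transfection of human HepG2 with multiple GAL4-UAS reporter constructs; 24 h compound exposure; total RNA isolated, reverse-transcribed, PCR-amplified, 6-FAM labelled, HpaI-cut, resolved by capillary electrophoresis. Positive-direction fit versus DMSO.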

[3] = target: human Retinoid X Receptor beta (RXRb), RXRB (gene 6257) (UniProt P28702); assay: ATG_RXRb_TRANS: Attagene TRANS-FACTORIAL HepG2 Assay for human Retinoid X Receptor beta (RXRb) (AID 2283013)
Method in brief: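 Transfect HepG2 with GAL4-UAS multi-reporter constructs (chimeric NR-Gal4, TRANS format); dose compound 24 h; isolate RNA, RT-PCR, FAM primer extension, HpaI digest; quantify by capillary electrophoresis; positive direction vs DMSO.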

[4] = target: human Thyroid Receptor alpha (THRa1), THRA (gene 7067) (UniProt P10827); assay: ATG_THRa1_TRANS: Attagene TRANS-FACTORIAL HepG2 Assay for human Thyroid Receptor alpha (THRa1) (AID 2283014)
Method in brief: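 HepG2 cells transiently transfected with multiplexed GAL4-UAS reporter units for exogenous chimeric THRa1-Gal4; reporter mRNA measured 24 h after dosing by RT-PCR, 6-FAM labelling, HpaI digestion and capillary electrophoresis. Gain-of-signal fitted versus DMSO baseline.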

[5] = target: human Vitamin D Receptor (VDR), VDR (gene 7421) (UniProt P11473); assay: ATG_VDR_TRANS: Attagene TRANS-FACTORIAL HepG2 Assay for human Vitamin D Receptor (VDR) (AID 2283022)
Method in brief: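 HepG2 cells were transiently transfected with multiple GAL4-UAS reporter units, so signal reflects exogenous chimeric receptor-Gal4 activity. After 24 h compound exposure, reporter mRNA was measured by RT-PCR, fluorescent labelling and capillary electrophoresis, fitted for gain of signal versus DMSO.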

[6] = target: Nuclear receptor subfamily 1 group I member 2 (Homo sapiens) (UniProt O75469); assay: ATG_PXR_TRANS: Attagene TRANS-FACTORIAL HepG2 Assay for human Pregnane X Receptor (PXR) (AID 2283008)
Method in brief: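 HepG2 cells transiently transfected with GAL4-UAS reporter units and PXR-Gal4 chimera, exposed 24 h. Reporter mRNA quantified by RT-PCR, fluorescent labelling, HpaI digestion and capillary electrophoresis; gain of signal vs DMSO.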

[7] = target: human Retinoic Acid Receptor gamma (RARg), RARG (gene 5916) (UniProt P13631); assay: ATG_RARg_TRANS: Attagene TRANS-FACTORIAL HepG2 Assay for human Retinoic Acid Receptor gamma (RARg) (AID 2283009)
Method in brief: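 Transient transfection of HepG2 with multi-reporter constructs, then 24 h chemical treatment. Total RNA isolated, reverse-transcribed, PCR-amplified, fluorescently labelled and resolved by capillary electrophoresis; activity scored as mRNA induction versus DMSO.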

[8] = target: human RAR-related Orphan Receptor beta (RORb), RORB (gene 6096) (UniProt Q92753); assay: ATG_RORb_TRANS: Attagene TRANS-FACTORIAL HepG2 Assay for human RAR-related Orphan Receptor beta (RORb) (AID 2283010)
Method in brief: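 Readout is reporter-gene mRNA induction, detected as fluorescence after RT-PCR and capillary electrophoresis, fitted for gain of signal against DMSO controls. Transiently transfected HepG2 liver cells carrying GAL4-UAS reporter constructs were treated for 24 hours.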

[9] = target: human RAR-related Orphan Receptor gamma (RORg), RORC (gene 6097) (UniProt P51449); assay: ATG_RORg_TRANS: Attagene TRANS-FACTORIAL HepG2 Assay for human RAR-related Orphan Receptor gamma (RORg) (AID 2283011)
Method in brief: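 Readout: reporter transcript induction (RT-PCR, fluorescent primer extension, capillary electrophoresis) after 24 h compound exposure of transiently transfected HepG2 cells carrying a RORg-Gal4 chimera and GAL4-UAS reporters; DMSO served as baseline, with increasing signal fitted.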

[10] = read-out: E-selectin (Homo sapiens) (UniProt P16581); assay: BSK_3C_Eselectin: BioMAP Diversity Plus: 3C Assay for Eselectin Biomarker Activity (AID 2283015; active = hit-call score of the fitted dose curve at least 0.9, where 1 is the maximum; inactive = score below 0.9); details: primary human endothelial cells (HUVEC); actives raise or lower the signal
Method in brief: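 Primary human umbilical vein endothelial cells (3C system) were dosed with chemical and cell-surface E-selectin measured by ELISA 24 h later. Bidirectional curve fitting used DMSO as negative control and baseline.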

[11] = read-out: Interleukin-1 alpha (IL1a), IL1A (gene 3552); assay: BSK_BE3C_IL1a: BioMAP Diversity Plus: BE3C Assay for Interleukin-1 alpha (IL1a) Biomarker Activity (AID 2283016; active = hit-call score of the fitted dose curve at least 0.9, where 1 is the maximum; inactive = score below 0.9); details: primary human bronchial epithelial cells; actives raise or lower the signal
Method in brief: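 BE3C primary human bronchial epithelium; cpd 24 h; IL-1a by ELISA; bidirectional fit vs DMSO; parallel SRB (0.1% SRB, 10% TCA fix, 560 nm) for cytotoxicity.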

[12] = read-out: Monocyte Chemoattractant Protein-1 (MCP1), CCL2 (gene 6347); assay: BSK_3C_MCP1: BioMAP Diversity Plus: 3C Assay for Monocyte Chemoattractant Protein-1 (MCP1) Biomarker Activity (AID 2283017; active = hit-call score of the fitted dose curve at least 0.9, where 1 is the maximum; inactive = score below 0.9); details: primary human endothelial cells (HUVEC); actives raise or lower the signal
Method in brief: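 Primary human umbilical vein endothelial cells (3C system) were exposed to test chemical for 24 h, after which MCP-1 was quantified by ELISA. Activity was fitted bidirectionally against DMSO as negative control and baseline.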

[13] = read-out: Monocyte Chemoattractant Protein-1 (MCP1), CCL2 (gene 6347); assay: BSK_4H_MCP1: BioMAP Diversity Plus: 4H Assay for Monocyte Chemoattractant Protein-1 (MCP1) Biomarker Activity (AID 2283018; active = hit-call score of the fitted dose curve at least 0.9, where 1 is the maximum; inactive = score below 0.9); details: primary human endothelial cells (HUVEC); actives raise or lower the signal
Method in brief: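 ELISA read-out of MCP-1 from human vascular endothelial primary cells taken at 24 hours after compound exposure. Activity was fitted in both directions relative to DMSO, which served as negative control.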

[14] = read-out: Human Leukocyte Antigen - DR isotype (HLADR), HLA-DRA (gene 3122); assay: BSK_3C_HLADR: BioMAP Diversity Plus: 3C Assay for Human Leukocyte Antigen - DR isotype (HLADR) Biomarker Activity (AID 2283019; active = hit-call score of the fitted dose curve at least 0.9, where 1 is the maximum; inactive = score below 0.9); details: primary human endothelial cells (HUVEC); actives raise or lower the signal
Method in brief: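 Primary human umbilical vein endothelial cells (3C system) were dosed with compound and cell-surface HLA-DR was quantified by ELISA at 24 h. Activity was fitted bidirectionally against DMSO as negative control and baseline.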

[15] = read-out: Interleukin-8 (IL8), CXCL8 (gene 3576); assay: BSK_3C_IL8: BioMAP Diversity Plus: 3C Assay for Interleukin-8 (IL8) Biomarker Activity (AID 2283020; active = hit-call score of the fitted dose curve at least 0.9, where 1 is the maximum; inactive = score below 0.9); details: primary human endothelial cells (HUVEC); actives raise or lower the signal
Method in brief: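 ELISA read-out of IL-8 from human umbilical vein endothelium, measured 24 h after chemical dosing. Activity is expressed relative to DMSO negative control, with both increases and decreases fitted.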

[16] = read-out: Monokine induced gamma interferon (MIG), CXCL9 (gene 4283); assay: BSK_3C_MIG: BioMAP Diversity Plus: 3C Assay for Monokine induced gamma interferon (MIG) Biomarker Activity (AID 2283021; active = hit-call score of the fitted dose curve at least 0.9, where 1 is the maximum; inactive = score below 0.9); details: primary human endothelial cells (HUVEC); actives raise or lower the signal
Method in brief: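 Read-out is ELISA detection of MIG on human umbilical vein endothelial cells, taken 24 h after dosing. Gain or loss of signal was scored relative to DMSO controls using bidirectional curve fitting.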

Chain of human RAR-related Orphan Receptor beta (RORb), RORB (gene 6096) (Q92753 whole entry, looked up, the tested form may be a part): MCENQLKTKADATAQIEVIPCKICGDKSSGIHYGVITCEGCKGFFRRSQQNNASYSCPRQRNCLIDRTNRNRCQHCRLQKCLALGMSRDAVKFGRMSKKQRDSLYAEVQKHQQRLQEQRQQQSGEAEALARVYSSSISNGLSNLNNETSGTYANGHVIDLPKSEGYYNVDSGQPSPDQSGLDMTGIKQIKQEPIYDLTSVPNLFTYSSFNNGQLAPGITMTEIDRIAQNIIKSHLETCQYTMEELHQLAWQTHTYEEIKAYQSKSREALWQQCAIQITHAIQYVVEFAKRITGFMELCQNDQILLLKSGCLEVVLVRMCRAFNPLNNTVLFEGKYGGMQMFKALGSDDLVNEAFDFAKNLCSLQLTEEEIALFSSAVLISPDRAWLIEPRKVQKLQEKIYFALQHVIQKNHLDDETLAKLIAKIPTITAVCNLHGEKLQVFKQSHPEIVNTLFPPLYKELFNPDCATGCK
Chain of Nuclear receptor subfamily 1 group I member 2 (Homo sapiens) (O75469 whole entry, looked up, the tested form may be a part): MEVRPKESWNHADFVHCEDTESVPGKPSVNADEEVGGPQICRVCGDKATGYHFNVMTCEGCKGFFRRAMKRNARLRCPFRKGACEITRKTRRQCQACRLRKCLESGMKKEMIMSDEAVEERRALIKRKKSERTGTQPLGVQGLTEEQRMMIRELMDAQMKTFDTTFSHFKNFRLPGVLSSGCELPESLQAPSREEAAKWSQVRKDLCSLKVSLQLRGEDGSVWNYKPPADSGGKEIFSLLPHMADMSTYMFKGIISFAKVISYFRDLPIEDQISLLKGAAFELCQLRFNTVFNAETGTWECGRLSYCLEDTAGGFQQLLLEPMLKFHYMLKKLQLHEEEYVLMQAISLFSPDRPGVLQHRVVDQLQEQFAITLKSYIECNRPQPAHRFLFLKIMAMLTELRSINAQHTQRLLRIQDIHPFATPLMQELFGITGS
Chain of human Thyroid Receptor alpha (THRa1), THRA (gene 7067) (P10827 whole entry, looked up, the tested form may be a part): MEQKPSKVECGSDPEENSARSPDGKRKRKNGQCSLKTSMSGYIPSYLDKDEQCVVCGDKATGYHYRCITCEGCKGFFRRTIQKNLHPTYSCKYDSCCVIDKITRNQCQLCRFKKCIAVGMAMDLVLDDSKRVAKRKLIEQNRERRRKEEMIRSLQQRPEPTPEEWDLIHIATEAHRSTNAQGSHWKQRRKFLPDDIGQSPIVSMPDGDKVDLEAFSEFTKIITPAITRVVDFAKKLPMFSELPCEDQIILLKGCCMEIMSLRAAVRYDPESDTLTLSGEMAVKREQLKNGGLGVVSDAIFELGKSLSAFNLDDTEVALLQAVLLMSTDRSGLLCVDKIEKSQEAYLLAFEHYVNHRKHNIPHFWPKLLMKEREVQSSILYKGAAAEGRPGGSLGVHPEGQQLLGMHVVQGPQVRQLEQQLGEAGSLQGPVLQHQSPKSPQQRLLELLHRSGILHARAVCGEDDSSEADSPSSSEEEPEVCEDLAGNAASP
Chain of human Retinoid X Receptor beta (RXRb), RXRB (gene 6257) (P28702 whole entry, looked up, the tested form may be a part): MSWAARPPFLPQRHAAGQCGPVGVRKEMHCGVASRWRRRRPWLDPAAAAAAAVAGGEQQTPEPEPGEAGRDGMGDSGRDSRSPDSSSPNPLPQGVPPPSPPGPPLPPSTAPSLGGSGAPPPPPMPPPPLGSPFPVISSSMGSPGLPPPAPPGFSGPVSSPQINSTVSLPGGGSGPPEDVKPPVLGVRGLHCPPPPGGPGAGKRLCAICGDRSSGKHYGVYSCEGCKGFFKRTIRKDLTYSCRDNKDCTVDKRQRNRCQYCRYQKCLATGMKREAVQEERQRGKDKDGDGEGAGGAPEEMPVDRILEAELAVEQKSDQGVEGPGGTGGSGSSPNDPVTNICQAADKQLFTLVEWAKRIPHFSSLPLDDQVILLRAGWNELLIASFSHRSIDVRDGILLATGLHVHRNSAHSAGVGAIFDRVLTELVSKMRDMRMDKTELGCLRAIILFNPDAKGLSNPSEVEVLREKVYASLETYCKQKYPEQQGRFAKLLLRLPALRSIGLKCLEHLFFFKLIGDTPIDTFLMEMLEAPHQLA
Chain of human Retinoic Acid Receptor gamma (RARg), RARG (gene 5916) (P13631 whole entry, looked up): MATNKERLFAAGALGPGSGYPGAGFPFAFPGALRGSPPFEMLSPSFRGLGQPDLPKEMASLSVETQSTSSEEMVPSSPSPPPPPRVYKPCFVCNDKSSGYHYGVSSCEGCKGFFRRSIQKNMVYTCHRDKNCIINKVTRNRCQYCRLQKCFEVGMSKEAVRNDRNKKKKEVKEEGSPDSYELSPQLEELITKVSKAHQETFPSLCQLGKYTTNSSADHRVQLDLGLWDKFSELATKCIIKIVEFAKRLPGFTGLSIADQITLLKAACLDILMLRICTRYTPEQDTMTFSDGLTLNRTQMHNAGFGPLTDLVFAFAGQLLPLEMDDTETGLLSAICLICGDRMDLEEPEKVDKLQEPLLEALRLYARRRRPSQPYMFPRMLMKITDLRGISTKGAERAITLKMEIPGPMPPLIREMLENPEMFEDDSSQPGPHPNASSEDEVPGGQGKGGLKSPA
Chain of Retinoic acid receptor RXR-alpha (Homo sapiens) (P19793 whole entry, looked up, the tested form may be a part): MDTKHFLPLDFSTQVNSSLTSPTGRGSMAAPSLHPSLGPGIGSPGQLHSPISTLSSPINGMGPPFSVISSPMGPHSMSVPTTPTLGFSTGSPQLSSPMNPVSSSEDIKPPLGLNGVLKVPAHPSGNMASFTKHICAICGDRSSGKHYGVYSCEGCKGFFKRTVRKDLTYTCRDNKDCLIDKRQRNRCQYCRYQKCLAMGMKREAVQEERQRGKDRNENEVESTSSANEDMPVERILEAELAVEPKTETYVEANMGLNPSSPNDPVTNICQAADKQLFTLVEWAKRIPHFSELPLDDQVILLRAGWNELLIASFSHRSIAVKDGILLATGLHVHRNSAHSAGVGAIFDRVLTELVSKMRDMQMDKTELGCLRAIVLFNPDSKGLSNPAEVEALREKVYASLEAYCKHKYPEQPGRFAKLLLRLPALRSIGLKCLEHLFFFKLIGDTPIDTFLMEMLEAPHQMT
Chain of human RAR-related Orphan Receptor gamma (RORg), RORC (gene 6097) (P51449 whole entry, looked up, the tested form may be a part): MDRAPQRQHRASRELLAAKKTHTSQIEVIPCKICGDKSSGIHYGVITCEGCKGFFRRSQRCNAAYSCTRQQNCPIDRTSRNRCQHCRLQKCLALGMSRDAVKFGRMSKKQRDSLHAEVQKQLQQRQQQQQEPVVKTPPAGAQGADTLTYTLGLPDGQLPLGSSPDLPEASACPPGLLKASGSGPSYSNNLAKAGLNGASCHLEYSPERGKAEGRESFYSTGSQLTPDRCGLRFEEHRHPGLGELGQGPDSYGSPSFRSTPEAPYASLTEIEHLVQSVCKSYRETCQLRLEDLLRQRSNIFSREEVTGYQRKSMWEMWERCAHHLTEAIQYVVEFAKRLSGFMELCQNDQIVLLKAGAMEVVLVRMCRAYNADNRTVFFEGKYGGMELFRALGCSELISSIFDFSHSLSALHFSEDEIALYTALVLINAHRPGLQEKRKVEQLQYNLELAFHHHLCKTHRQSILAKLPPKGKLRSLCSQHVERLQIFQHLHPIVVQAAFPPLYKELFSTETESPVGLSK
Chain of Peroxisome proliferator-activated receptor gamma (Homo sapiens) (P37231 whole entry, looked up): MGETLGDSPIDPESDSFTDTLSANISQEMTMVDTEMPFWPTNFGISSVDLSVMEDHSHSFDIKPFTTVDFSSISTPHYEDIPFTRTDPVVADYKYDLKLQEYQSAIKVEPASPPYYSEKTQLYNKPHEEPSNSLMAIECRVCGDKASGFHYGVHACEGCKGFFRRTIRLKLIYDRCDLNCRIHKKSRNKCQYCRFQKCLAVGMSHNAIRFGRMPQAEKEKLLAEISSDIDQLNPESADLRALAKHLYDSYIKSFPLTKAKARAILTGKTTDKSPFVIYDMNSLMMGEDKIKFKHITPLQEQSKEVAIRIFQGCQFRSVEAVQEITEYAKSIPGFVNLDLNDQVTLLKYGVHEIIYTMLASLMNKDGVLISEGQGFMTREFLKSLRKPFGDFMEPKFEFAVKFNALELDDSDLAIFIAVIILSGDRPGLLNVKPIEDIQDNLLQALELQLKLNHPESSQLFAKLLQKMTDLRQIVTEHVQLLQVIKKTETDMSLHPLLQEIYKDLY
Chain of human Vitamin D Receptor (VDR), VDR (gene 7421) (P11473 whole entry, looked up, the tested form may be a part): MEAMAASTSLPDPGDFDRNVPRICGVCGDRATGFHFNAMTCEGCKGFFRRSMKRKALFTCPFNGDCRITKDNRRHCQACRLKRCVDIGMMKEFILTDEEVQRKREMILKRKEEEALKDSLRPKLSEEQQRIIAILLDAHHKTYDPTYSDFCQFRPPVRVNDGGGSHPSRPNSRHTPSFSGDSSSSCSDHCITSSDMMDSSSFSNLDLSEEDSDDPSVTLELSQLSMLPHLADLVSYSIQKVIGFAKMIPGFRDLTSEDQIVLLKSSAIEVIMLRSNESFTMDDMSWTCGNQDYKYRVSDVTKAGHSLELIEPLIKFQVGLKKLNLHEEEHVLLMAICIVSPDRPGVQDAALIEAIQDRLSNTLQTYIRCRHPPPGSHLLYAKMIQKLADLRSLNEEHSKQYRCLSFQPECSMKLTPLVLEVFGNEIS
Chain of E-selectin (Homo sapiens) (P16581 whole entry, looked up): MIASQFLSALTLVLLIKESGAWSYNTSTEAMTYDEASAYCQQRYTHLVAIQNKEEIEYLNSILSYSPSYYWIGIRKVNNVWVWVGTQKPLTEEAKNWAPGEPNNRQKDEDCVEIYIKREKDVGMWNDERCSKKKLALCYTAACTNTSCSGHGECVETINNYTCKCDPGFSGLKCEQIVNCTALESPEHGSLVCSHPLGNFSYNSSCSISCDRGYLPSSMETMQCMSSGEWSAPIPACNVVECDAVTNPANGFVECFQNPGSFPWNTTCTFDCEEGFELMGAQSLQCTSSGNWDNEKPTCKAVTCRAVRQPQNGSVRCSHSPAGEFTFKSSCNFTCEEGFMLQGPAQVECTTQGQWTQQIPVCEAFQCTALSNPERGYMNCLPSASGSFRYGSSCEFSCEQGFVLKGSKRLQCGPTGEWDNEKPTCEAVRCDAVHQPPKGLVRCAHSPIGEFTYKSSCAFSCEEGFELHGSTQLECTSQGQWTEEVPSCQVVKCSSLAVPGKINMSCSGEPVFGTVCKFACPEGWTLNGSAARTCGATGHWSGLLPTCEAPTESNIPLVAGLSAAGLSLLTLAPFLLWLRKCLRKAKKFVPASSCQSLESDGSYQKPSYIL

OCC(c1ccc(Cl)cc1)c1ccc(Cl)cc1
AC50 [1]: 39.2 µM (active)
outcome [2]: inactive
outcome [3]: inactive
outcome [4]: inactive
outcome [5]: inactive

c1csc(-c2ccc(-c3cccs3)s2)c1
AC50 [6]: 8.5 µM (active)
outcome [7]: inactive
outcome [8]: inactive
outcome [2]: inactive
outcome [3]: inactive
outcome [4]: inactive
outcome [5]: inactive

C=C(C)[C@@H]1CC=C(C=O)CC1
AC50 [1]: 22.5 µM (active)
AC50 [6]: 11 µM (active)
outcome [4]: inactive
outcome [5]: inactive

COP(=S)(OC)Oc1cc(Cl)c(I)cc1Cl
AC50 [1]: 28.3 µM (active)
AC50 [6]: 21.8 µM (active)
outcome [2]: inactive
AC50 [3]: 38.6 µM (active)
outcome [4]: inactive

CCCCCCCCCCCCCCC(Br)C(=O)O (configuration not stated)
AC50 [1]: 11.4 µM (active)
outcome [6]: inactive
outcome [9]: inactive
AC50 [2]: 26.7 µM (active)
AC50 [3]: 9.18 µM (active)

BrCC(Br)c1ccccc1 (configuration not stated)
outcome [1]: inactive
outcome [8]: inactive
outcome [9]: inactive
outcome [2]: inactive

Oc1cc(Cl)c(Cl)cc1Cl
AC50 [1]: 55.9 µM (active)
outcome [6]: inactive
outcome [2]: inactive
AC50 [3]: 151 µM (active)
outcome [4]: inactive
AC50 [10]: 35.4 µM (active)
outcome [11]: inactive
AC50 [12]: 33.3 µM (active)
AC50 [13]: 20 µM (active)
AC50 [14]: 16.8 µM (active)
AC50 [15]: 31.7 µM (active)
outcome [16]: inactive

O=NN1CCCCCC1
outcome [1]: inactive
outcome [6]: inactive
outcome [2]: inactive
outcome [3]: inactive
outcome [4]: inactive

C=CC(=O)OCC(COC(=O)C=C)(COC(=O)C=C)COC(=O)C=C
AC50 [1]: 100 µM (active)
outcome [7]: inactive
outcome [8]: inactive
outcome [9]: inactive
AC50 [3]: 100 µM (active)
outcome [4]: inactive

O=NN1CCCCCCC1
outcome [1]: inactive
outcome [6]: inactive
outcome [2]: inactive
outcome [3]: inactive

O=C(CCl)Nc1ccccc1
AC50 [1]: 2.7 µM (active)
outcome [6]: inactive
outcome [4]: inactive

O=C(NC(=O)c1c(F)cccc1F)Nc1cc(Cl)c(Oc2ncc(C(F)(F)F)cc2Cl)c(Cl)c1
outcome [1]: inactive
outcome [6]: inactive
outcome [4]: inactive
outcome [5]: inactive

ClCc1ccccc1Cl
outcome [1]: inactive
outcome [8]: inactive
outcome [9]: inactive

Clc1ccc(C(Cl)(Cl)Cl)cn1
outcome [1]: inactive
outcome [9]: inactive
outcome [2]: inactive
outcome [3]: inactive
outcome [4]: inactive

CCOP(=S)(OCC)O/N=C(\C#N)c1ccccc1
AC50 [1]: 10.6 µM (active)
outcome [2]: inactive
AC50 [3]: 27.5 µM (active)
outcome [5]: inactive

CC(=O)C(F)(F)C(F)(F)F
outcome [1]: inactive
outcome [6]: inactive
outcome [2]: inactive
outcome [3]: inactive
outcome [4]: inactive

CCCSP(=S)(OCC)Oc1ccc(SC)cc1 (configuration not stated)
AC50 [1]: 15.2 µM (active)
AC50 [6]: 3.65 µM (active)
outcome [3]: inactive
outcome [5]: inactive

C#CCO
outcome [1]: inactive
outcome [7]: inactive
outcome [8]: inactive
outcome [9]: inactive
outcome [3]: inactive
outcome [4]: inactive
outcome [5]: inactive
